The whole screen tested about 16,000 compounds, of which about 2,600 (16%) were called active. About 20% were inconclusive and are not listed. The call rests on the fitted dose curve; in most records, active means well fitted curve in the direction sought with a large enough effect; inconclusive means small, poorly fitted or top-dose-only effect, or effect the other way; inactive means no such curve, though single readings can be large or run the other way. A selection follows.
Target: Cytochrome P450 2D6 (Homo sapiens) (UniProt P10635)
Sequence (P10635 whole entry, looked up): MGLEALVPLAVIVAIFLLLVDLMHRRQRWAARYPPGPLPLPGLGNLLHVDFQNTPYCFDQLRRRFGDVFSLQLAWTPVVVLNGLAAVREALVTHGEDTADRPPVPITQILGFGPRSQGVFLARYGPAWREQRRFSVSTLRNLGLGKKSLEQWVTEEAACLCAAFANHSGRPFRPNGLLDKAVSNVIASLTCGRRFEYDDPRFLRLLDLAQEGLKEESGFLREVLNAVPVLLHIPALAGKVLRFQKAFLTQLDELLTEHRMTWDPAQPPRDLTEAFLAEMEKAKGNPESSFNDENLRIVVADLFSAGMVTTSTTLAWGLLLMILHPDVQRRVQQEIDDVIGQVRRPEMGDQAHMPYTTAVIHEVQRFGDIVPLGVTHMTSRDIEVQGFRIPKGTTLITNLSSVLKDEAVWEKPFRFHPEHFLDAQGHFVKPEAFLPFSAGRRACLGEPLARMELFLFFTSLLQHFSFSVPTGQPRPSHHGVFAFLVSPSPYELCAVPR
Assay: Cytochrome panel assay with activity outcomes
Settings: recombinant CYP, pro-luciferin dealkylation, luminescence, p450-cyp2d6; series mostly up to 57.1 µM; activity, negative = inhibition: at the top concentration
On the % scale 0 is the no-effect control and ±100 the full control effect.

| Compound | activity, negative = inhibition | AC50 |
| --- | --- | --- |
| CCOc1cc(/C=C2/C(=O)N(c3ccccc3)N=C2C)ccc1OC(=O)c1ccco1 | -25.2% (inactive) |  |
| CCOc1ccc(C2=Nn3c(nnc3-c3ccco3)SC2)cc1 | -6.18% (inactive) |  |
| CCN1CCN(C(=O)N[C@H](C(=O)N[C@@H]2C(=O)N3[C@@H]2SC(C)(C)[C@@H]3C(=O)O)c2ccccc2)C(=O)C1=O | -0.322% [at 25.6 µM] (inactive) |  |
| CN(C)CCCNc1c(C(=O)O)cnc2c1cnn2C | 6.96% (inactive) |  |
| COC(=O)Cc1cc(=O)n2[nH]c(C)c(-c3ccccc3)c2n1 | -5.33% (inactive) |  |
| O=C(O)CC(c1cccc2ccccc12)n1cccc1 (stereo not drawn) | 29.7% (inactive) |  |
| Cc1cc(OC(=O)c2ccccc2Cl)cc(=O)n1C | -6.09% (inactive) |  |
| Cc1ccc(-c2cccc(OC(=O)c3ccccc3F)c2)cc1 | -11.6% (inactive) |  |
| CC(C)(C)c1ccc(C(=O)NC(Cc2ccccc2)C(=O)O)cc1 (stereo not drawn) | 28.5% (inactive) |  |
| O=C(c1ccco1)N1CCC2(CC1)CN(Cc1cc(C(F)(F)F)cc(C(F)(F)F)c1)C2 |  | 6.31 µM (active) |
| COc1ccccc1CNCc1cccs1 |  | 0.794 µM (active) |
| c1ccc2nc(C3=NCCN3)cnc2c1 | -1.42% (inactive) |  |
| Cc1ccc(-n2c(-c3ccccc3)cc(=O)nc2C)cc1 | 32.4% (inactive) |  |
| c1ccc(CN2CC[C@@H](CNc3ncnc4ccccc34)C2)cc1 |  | 0.794 µM (active) |
| Cc1ccc(-n2c(SCc3ccc([N+](=O)[O-])cc3)nc3ccccc3c2=O)cc1 | 11.1% (inactive) |  |
| CCOc1ccc(/C=N/Nc2nc(N3CCCC3)nc(N3CCCC3)n2)cc1OC | -3.09% (inactive) |  |
| C(=N/Nc1nnc2c(n1)[nH]c1ccccc12)/c1cccnc1 | -5% [at 11.4 µM] (inactive) |  |
| COc1ccc(S(=O)(=O)N2CCCN(CCC(=O)Nc3cccc(C(F)(F)F)c3)CC2)cc1 |  | 8.91 µM (active) |
| CCN(CC)C(=O)CSc1nnc(C2CCCCC2)o1 | -5.44% (inactive) |  |
| COc1nc(Cl)nc(Cl)c1Cl (tested in a mixture with another compound) | 10.4% [at 11.4 µM] (inactive) |  |
| Nc1ncnc2c1ncn2[C@H]1O[C@@H](C(=O)OCCO)[C@@H](O)[C@H]1O | 17% [at 11.4 µM] (inactive) |  |
| Nc1nc(-c2ccccc2)c(-c2ccccc2)c(-c2nc(N)nc(-c3ccccc3)c2-c2ccccc2)n1 | -0.539% [at 11.4 µM] (inactive) |  |
| Nc1c(N=Nc2cccc(Cl)c2)c(=O)[nH]n1-c1ccccc1 | 10.4% (inactive) |  |
| C[C@@H](c1ccccc1)N1C(=O)[C@H]2[C@H]3[C@H](O)[C@H](O)C/C(=N/OC[C@@H](O)COCc4ccco4)[C@H]3CC[C@@H]2C1=O | -0.906% [at 11.4 µM] (inactive) |  |
| COc1ccc(C(=O)NC2CCN(C(=S)Nc3cccc(C)c3)CC2)cc1 | -8.38% (inactive) |  |

| Compound | activity, negative = inhibition | AC50 |
| --- | --- | --- |
| O=C(NCCCN1CCCCCC1)[C@@H](c1ccccc1)C1CCCCC1 |  | 0.631 µM (active) |
| O=C(OCc1ccccc1)/C(=C/c1ccc(Cl)cc1)NC(=O)c1ccccc1Cl | 3.78% (inactive) |  |
| Cc1cccc(N/C(N)=N/c2nc(C)cc(C)n2)c1 |  | 2.82 µM (active) |
| CS(=O)(=O)N1CCC[C@@]2(CCN(C(c3ccccc3)c3ccccc3)C2)C1 |  | 3.98 µM (active) |
| COc1ccccc1CN1CCCC2(CCN(S(C)(=O)=O)CC2)C1 |  | 0.0631 µM (active) |
| N#C/C(=C(/O)CN1CCCCC1)c1nc(-c2ccc(Cl)cc2)cs1 | 2.79% (inactive) |  |
| C/C(=N\NC(N)=S)c1ccc[nH]1 | 7.95% [at 11.4 µM] (inactive) |  |
| COc1ccc(Oc2c(Cl)cnn(-c3ccccc3)c2=O)cc1 |  | inactive |
| O=C(Cc1cccc2ccccc12)N/N=C/c1ccc(Sc2nc3ccccc3s2)o1 | 0.203% (inactive) |  |
| O=C(Cn1nnc2ccccc21)N/N=C\C=C\c1ccccc1 | 4.01% (inactive) |  |
| CCCCC(=O)Nc1nnc(SCC(=O)NC2CCCC2)s1 | 8.09% (inactive) |  |
| COCC(=O)N1CCC2(CC1)CN(Cc1ccc(C#N)cc1)C2 | -10.2% (inactive) |  |
| Cn1cccc1C(=O)N1CCC2(CC1)CN(Cc1ccc(C#N)cc1)C2 | 4.08% (inactive) |  |
| CSC1=N/C(=C\c2ccc(C)cc2)C(=O)S1 | 7.54% (inactive) |  |
| Cc1nc(SCC(=O)Nc2c(C)nn(C)c2C)c2cnn(-c3ccccc3)c2n1 | 7.46% (inactive) |  |
| Cn1nnnc1SCC(=O)Nc1ccccc1[N+](=O)[O-] | 18.7% (inactive) |  |
| COc1ccc2[nH]cc(CCNc3ccnc(-c4ccc5c(c4)OCO5)n3)c2c1 |  | 7.94 µM (active) |
| CC(=O)Nc1ccnc(-c2cccnc2)n1 | -2.93% (inactive) |  |
| Cc1ccc(-c2ccc(/C=N/NC(=S)Nc3ccccc3)o2)cc1[N+](=O)[O-] | 5.91% (inactive) |  |
| O=C(O)CCc1nc(-c2ccccc2-n2cccc2)no1 | -11.8% [at 11.4 µM] (inactive) |  |
| COc1ccc(NC(=O)N2CC3(CCN(C(=O)c4ccco4)CC3)C2)cc1 | 1.51% (inactive) |  |
| O=C(O)c1ccccc1C1c2ccccc2Oc2ccccc21 | -7.56% [at 11.4 µM] (inactive) |  |
| Clc1ccc2[nH]cc(-c3nnnn3-c3ccccc3)c2c1 |  | 28.2 µM (active) |
| CC(C)C(NC(=O)C1CCCCC1)C(=O)NC1CCN(Cc2ccccc2)CC1 (stereo not drawn) | 11.7% (inactive) |  |
| COc1ccc(-c2cc3ccccc3n2CC(O)CNCCO)cc1 (stereo not drawn) |  | 0.562 µM (active) |

| Compound | activity, negative = inhibition | AC50 |
| --- | --- | --- |
| CCC(=O)NC(Nc1sc2c(c1C(=O)OC)CCCC2)(C(F)(F)F)C(F)(F)F | 2.09% (inactive) |  |
| COc1ccc(NC(=O)COC(=O)c2c(-c3ccccc3)noc2C)cc1 |  | inactive |
| O=C(CSc1ccc(Cl)cc1)Nc1ccc(N2CCN(c3ccccc3)CC2)c(F)c1 | -1.75% (inactive) |  |
| CCOP(=O)(OCC)c1nc(/C=C/c2ccccc2)oc1NCc1ccccc1 | -19.8% (inactive) |  |
| O=C(N/N=C/c1cccc([N+](=O)[O-])c1)c1cc2c(ccc3ccccc32)o1 | -9.2% (inactive) |  |
| CC1(C)CO[C@H](CC(=O)O)CN1 |  | 0.00631 µM (active) |
| O=C(COc1ccc(Cl)cc1)N(Cc1ccccc1)c1ccccn1 | 5.58% (inactive) |  |
| Cc1cccc(Cn2ncc(Cl)c(Cl)c2=O)c1 | -7.8% (inactive) |  |
| O=C1C2ON(c3ccccc3)C(c3ccncc3)C2C(=O)N1c1ccccc1 (stereo not drawn) | 17.4% (inactive) |  |
| CCCCCn1c(CN2CCCCC2C)nc2c1c(=O)n(C)c(=O)n2C (stereo not drawn) |  | 14.1 µM (active) |
| N[C@H](Cn1ccc(=O)n(Cc2ccccc2C(=O)O)c1=O)C(=O)O | 1.32% (inactive) |  |
| COc1ccc(C2C(C(=O)N3CCN(C)CC3)c3ccccc3C(=O)N2C2CCCCC2)cc1 (stereo not drawn) | -5.85% (inactive) |  |
| CN(C)C(=O)c1ccc(-c2ccc3ncnc(Nc4ccc(F)cc4)c3c2)cc1 |  | 10 µM (active) |
| CCOc1ccccc1-n1nnnc1SCC(=O)Nc1cc(C)on1 |  | inactive |
| CN[C@H]1[C@@H](O[C@@H]2[C@H](O[C@@H]3[C@@H](O)[C@@H](O)[C@@H](N=C(N)N)[C@@H](O)[C@@H]3N=C(N)N)O[C@H](C)[C@@]2(O)C=O)O[C@@H](CO)[C@@H](O)[C@H]1O | 1.07% [at 25.6 µM] (inactive) |  |
| C[C@H]1CC[C@H]2C(=O)N[C@H](Cc3ccccc3)C(=O)N2[C@@H]1c1ccccc1 | -17.6% [at 11.4 µM] (inactive) |  |
| Oc1ccc(/C=N/NC(=S)NCc2ccco2)cc1 | 2.33% (inactive) |  |
| C#CCSc1n[nH]c(-c2ccco2)n1 | -1.01% [at 11.4 µM] (inactive) |  |
| Oc1ccccc1C(Sc1nc2ccccc2s1)Sc1nc2ccccc2s1 | -20.9% [at 11.4 µM] (inactive) |  |
| Cc1ccccc1C(C(=O)NCc1ccccc1)N(Cc1ccco1)C(=O)c1ccccn1 (stereo not drawn) | -16.9% (inactive) |  |
| CCCS(=O)(=O)N1CCCC(C(=O)NCCCN2CCN(c3cccc(Cl)c3)CC2)C1 (stereo not drawn) |  | 5.62 µM (active) |
| O=C(Oc1ccccc1)N1CCC2(CC1)CN(c1ccccc1)C2 | 0.533% (inactive) |  |
| CCCn1c(CC)nc([N+](=O)[O-])c1S(=O)(=O)c1ccccc1 | -12% (inactive) |  |
| S=C(NCCSCc1ccc(Cl)cc1Cl)Nc1ccccc1 |  | 6.31 µM (active) |
| CC(C)(C)N1C(=O)[C@H]2[C@@H]3[C@H](O)C=CC(=O)[C@H]3CC[C@H]2C1=O | 7.58% [at 11.4 µM] (inactive) |  |

| Compound | activity, negative = inhibition | AC50 |
| --- | --- | --- |
| CC(=O)C1=C(O)C=C(c2ccco2)CC1c1ccco1 (stereo not drawn) | -12.8% (inactive) |  |
| O=c1[nH]c(=S)[nH]nc1Cc1ccccc1 | 4.49% (inactive) |  |
| COc1ccc(O[C@H]2C=C[C@@H](c3ccccc3)O[C@@H]2CON=C(C)C)cc1 | -3.07% [at 11.4 µM] (inactive) |  |
| O=c1cnc2cncnc2n1Cc1ccccc1 | -8.52% (inactive) |  |
| CC1=CC(=C2C(=O)c3ccccc3C2=O)C=C(C)N1Cc1ccco1 | 17.1% (inactive) |  |
| CN(C)c1ncc2nc(-c3ccc(Cl)cc3)c(=O)n(C)c2n1 | -2.59% (inactive) |  |
| CC(C)CCNC(=O)C12CN(Cc3ccccc3)CC1C(c1cccc([N+](=O)[O-])c1)=NO2 (stereo not drawn) | -23.9% (inactive) |  |
| CN(C)Cc1ccccc1-c1cc(Nc2ccccc2)ncn1 |  | 12.6 µM (active) |
| CCCCC[C@H](CC(=O)NO)C(=O)N[C@@H](C(=O)N1CCC[C@H]1CO)C(C)C | -6.29% (inactive) |  |
| O=C1C2=C(Nc3cc([N+](=O)[O-])ccc3N2)O[C@@H]1c1c[nH]c2ccc(COc3ccccc3)cc12 | 5.7% [at 11.4 µM] (inactive) |  |
| CN(C)/C(CN1CCN(C=O)CC1)=C1\N=C(c2ccccc2)OC1=O | -11.9% (inactive) |  |
| CCCn1c(=O)c2[nH]c(-c3ccc(OCC(=O)NCCN)cc3)nc2n(CCC)c1=O | -3.55% (inactive) |  |
| O=c1[nH]c2cc(Br)cnc2nc1/C=C(\O)c1ccc(F)cc1 | -12.9% (inactive) |  |
| COc1cc2c(c(O)c1OC)C(=O)C(OC)CCC2 (stereo not drawn) | 9.33% (inactive) |  |
| Cc1nn(C)c(C)c1CNC(=O)c1cnn2c1NC(c1ccccc1)CC2C(F)(F)F (stereo not drawn) | -20.7% (inactive) |  |
| COc1cccc(-c2[nH]nc3c2C(c2ccsc2)C(C#N)=C(N)O3)c1 (stereo not drawn) | -20.1% (inactive) |  |
| Cc1noc(C)c1CS(=O)(=O)c1ccc(Br)cc1 | -11.4% (inactive) |  |
| COc1ccc2c(c1[N+](=O)[O-])CCC/C2=N/OC(=O)c1cccc2ccccc12 | -1.88% (inactive) |  |
| CC(CC(=O)Nc1ccc(Cl)c([N+](=O)[O-])c1)c1ccccc1 (stereo not drawn) |  | 0.447 µM (active) |
| O=C(O)Cc1c(O)ccc2ccccc12 | 2.9% [at 11.4 µM] (inactive) |  |
| O=C1OC2CC3CC1CC(O)(C3)C2 (stereo not drawn) | 2.14% (inactive) |  |
| COc1ccccc1CNc1ncncc1-c1ccoc1 |  | 20 µM (active) |
| CC1(C)OC(=O)C(=CNCC(O)c2ccccc2)C(=O)O1 (stereo not drawn) | 19.5% (inactive) |  |

— PubChem BioAssay AID1851 (National Center for Advancing Translational Sciences (NCATS), 2009)
